Results taken from PubChem BioAssay (Tox21).
Several values for one entry are separate records, joined by “and”; a condition that tells them apart may be missing. Identical values can stand only once. Results filed as inconclusive are left out. Where a call stands in place of a potency, no number is given. More than one record can exist for a structure, and the calls need not agree. Activity calls are given as the source filed them. Calls come from the whole dose curve; as a rule, active = well fitted cell-killing curve with a large enough effect in the repeat runs; inconclusive = weak or mixed curves; inactive = no such curve, though single readings can be large or run the other way.

Assay: qHTS assay to identify small molecule antagonists of the peroxisome proliferator-activated receptor delta (PPARd) signaling pathway - cell viability counter screen (AID 743213); note: nearly all actives have a fitted effect of over 50% in size
Conditions: PPARd-bla HEK293H viability, CellTiter-Glo luminescence, 17 h; series mostly up to 62 µM
Text: U.S. Tox21 Program National Center for Advancing Translational Sciences [NCATS] NIH Chemical Genomics Center [NCGC] U.S. Environmental Protection Agency [EPA] National Institutes of Environmental Health Sciences [NIEHS] National Toxicology Program [NTP] U.S. Food and Drug Administration [FDA] Tox21 Assay Overview: The peroxisome proliferator-activated receptors (PPARs) are lipid-activated transcription factors of the nuclear receptor superfamily with three distinct subtypes namely PPAR alpha, PPAR delta (PPARd) and PPAR gamma. All these subtypes heterodimerizes with Retinoid X receptor (RXR) and have different physiological functions. […] To identify the compounds that inhibit PPAR-delta signaling, GeneBLAzer PPAR delta UAS-bla HEK293H cell line (Invitrogen, Carlsbad, CA, USA) containing a beta-lactamase reporter gene under the control of an Upstream Activator Sequence (UAS) was used to screen the Tox21 compound library. The cytotoxicity of the Tox21 compound library against the PPARd-bla cell line was tested in parallel by measuring the cell viability using CellTiter-Glo assay (Promega, Madison, WI) in the same wells.
Tox21 Assay Protocol Summary: PPARd-bla cells were dispensed at 3000 cells/5uL/well in 1536-well black wall/clear bottom plates using a Multidrop Combi (Thermo Fisher Scientific, Waltham, MA) dispenser. After the assay plates were incubated at 37 C and 5% CO2 for 5 h, 23 nL of compounds dissolved in DMSO, positive controls or DMSO only was transferred to the assay plate by a Pintool station (Kalypsys, San Diego, CA), followed by addition of 1ul L165041 (300 nM, final concentration in the wells). The assay plates were incubated at 37 C for 17 h, and then 1 uL of LiveBLAzerTM B/G FRET substrate was added using a Bioraptr Flying Reagent Dispenser (FRD) workstation (Beckman Coulter, Indianapolis, IN, USA). The assay plates were incubated at room temperature for 2 h and fluorescence intensity was measured by an Envision plate reader (PerkinElmer, Shelton, CT). For cell viability readout that measures cytotoxicity, 3 ul/well of CellTiter-Glo reagent was added into the assay plates using a Bioraptr FRD. After 30 min incubation at room temperature, the luminescence intensity in the plates was measured using a ViewLux plate reader (PerkinElmer).
Potency is the fitted concentration of half-maximal effect.

Row | Structure (SMILES) | Potency
1 | C[C@]12CCC(=O)C=C1CC[C@@H]1[C@@H]2C(=O)C[C@@]2(C)[C@H]1CC[C@]2(O)C(=O)CO | 49 µM (active) and inactive
2 | Cc1ccc2c(n1)Oc1ccc(C(C)C(=O)OCC(=O)N(C)C)cc1C2 (stereo not given) | inactive
3 | CCC(C)OC(=O)c1ccc(O)cc1 (stereo not given) | inactive
4 | NC=O | inactive
5 | O=c1oc(=O)c2cc3c(=O)oc(=O)c3cc12 | inactive
6 | Clc1nc(Cl)c(Cl)c(Cl)c1Cl | inactive
7 | CCCCC/C=C/C=C/C=O | inactive
8 | CC(CCC(=O)O)(c1ccc(O)cc1)c1ccc(O)cc1 | inactive
9 | OC1CCCCCCCCCCC1 | inactive
10 | CC(C)=CCCC(C)CCO (stereo not given) | inactive
11 | CC(C)=CCC/C(C)=C\CO | inactive
12 | CCCC(=O)O | inactive
13 | O=Cc1ccccc1O | inactive
14 | O=C(O)c1ccccc1Nc1cccc(C(F)(F)F)c1 | inactive
15 | O=C1OC2(c3cc(Br)c(O)c(Br)c3Oc3c2cc(Br)c(O)c3Br)c2c(Cl)c(Cl)c(Cl)c(Cl)c21 | inactive
16 | CC1=CCC(C(C)(C)O)CC1 (stereo not given) | inactive
17 | c1ccc2c(c1)Oc1ccccc1S2 | inactive
18 | Nc1ccc(S(=O)(=O)Nc2cnc3ccccc3n2)cc1 | inactive
19 | Cc1cccc(C(=O)O)c1 | inactive
20 | CCCCCCCCCCCO | inactive

Row | Structure (SMILES) | Potency
21 | Nc1ccc(Nc2ccccc2)cc1 | inactive
22 | CCC(C)c1ccccc1O (stereo not given) | inactive
23 | OC(CCl)CCl | inactive
24 | C/C=C/C(=O)O | inactive
25 | C[Si](C)(C)O[Si](C)(C)C | inactive
26 | c1ccc2cc(Nc3ccc(Nc4ccc5ccccc5c4)cc3)ccc2c1 | inactive
27 | CNCCCC12CCC(c3ccccc31)c1ccccc12 | 9.77 µM (active) and 16.8 µM (active)
28 | C=C(C)C1CC=C(C)CC1 (stereo not given) | inactive
29 | c1ccc2c(c1)c1cccc3ccc4cccc2c4c31 | inactive
30 | Cc1cc2nc3c(=O)[nH]c(=O)nc-3n(C[C@H](O)[C@H](O)[C@H](O)CO)c2cc1C | inactive
31 | NNc1ccc(C(=O)O)cc1 | inactive
32 | Cc1ccc(C)c(O)c1C | inactive
33 | CC(C)OB(OC(C)C)OC(C)C | inactive
34 | O=C(c1ccc(OCCN2CCCCC2)cc1)c1c(-c2ccc(O)cc2)sc2cc(O)ccc12 | 24.6 µM (active) and 8.71 µM (active) and 26.6 µM (active)
35 | Nc1ccccc1N | inactive
36 | O=CCCCC=O | inactive
37 | COC(=O)CCC(=O)OC | inactive
38 | Nc1ccc(Cl)cc1Cl | inactive
39 | O=C(/C=C/C=C/c1ccc2c(c1)OCO2)N1CCCCC1 | inactive
40 | CC(=O)c1ccccn1 | inactive
